# Most compounds without a hit are left out; they make up all but 4.6% or so of the library.
# Tau ThT inhib: qHTS for Inhibitors of Tau Fibril Formation, Thioflavin T Binding; actives 2.1% (n = 270,000); AID 1460, 2008; recombinant tau K18 P301L, heparin-induced fibrillization, ThT fluorescence; Potency, µM (series often up to 57.4 µM), without a hit: at the top dose activity, negative = inhibition, actives largely listed as inhibitors; further: potency means the concentration at half of the fitted maximal effect; nearly all actives have a fitted effect of over 55% in size
# Target sequence (P10636 561-689 P618L limits assumed): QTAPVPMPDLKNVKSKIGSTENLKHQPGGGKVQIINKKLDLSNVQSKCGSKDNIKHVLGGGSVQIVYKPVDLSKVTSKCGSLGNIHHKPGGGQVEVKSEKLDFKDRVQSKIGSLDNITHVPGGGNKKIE
#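 Heparin-induced (20 uM) aggregation of recombinant human K18 P301L tau, 15 uM unlabeled with 0.24 uM labeled, pH 7 acetate buffer, 6 hr at 37 C with compound. Fibrils quantified by 30 uM ThT fluorescence after 1 hr ambient incubation.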
# TRb-SRC2 inh: qHTS for Inhibitors of the Interaction of Thyroid Hormone Receptor and Steroid Receptor Coregulator 2; Thyroid hormone receptor beta (Homo sapiens), P10828; TRbeta-SRC2 peptide binding, fluorescence polarization; receptor liganded with 1 µM T3; Potency, µM (highest dose often 106 µM), for the others: at the top dose activity change, negative = inhibition, most hits filed as inhibitors; actives 0.065% (n = 280,000); AID 1469, 2008;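 further: potency means the concentration at half of the fitted maximal effect; plate controls were bound peptide for no effect and peptide without receptor for full effect; nearly all actives have a fitted effect of over 50% in size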
#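 Decrease in fluorescence polarization of 20 nM Texas Red SRC2 coactivator peptide flagged inhibition of its binding to 0.6 uM TRb LBD; 1 uM T3 included, incubation 5 hr, ex 555/em 632 nm.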
# Tau FP inhib: qHTS for Inhibitors of Tau Fibril Formation, Fluorescence Polarization; Microtubule-associated protein tau (Homo sapiens), P10636; K18 P301L tau heparin fibrillization, Alexa594 FP, 6 h; Potency, µM (titrated, usually from 57.7 µM), without a hit: at the highest dose activity, negative = inhibition, usual class: inhibitors; actives 0.39% (n = 280,000); AID 1468, 2008; further: potency means the concentration at half of the fitted maximal effect; nearly all actives have a fitted effect of over 55% in size
#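 K18 P301L tau (15 uM unlabeled/0.24 uM Alexa 594-labeled, final) + compound + heparin 20 uM final; 100 mM NaOAc pH 7; 6 hr 37 C; ThT 30 uM final added, 1 hr RT; FP ex 555/em 632 nm.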
# TR SRC2 fluor cs: Total Fluorescence Counterscreen for Inhibitors of the Interaction of Thyroid Hormone Receptor and Steroid Receptor Coregulator 2. actives 0.29% (n = 280,000). AID 1479, 2009. Potency, µM (series often up to 106 µM), for the others: at the highest dose fluorescence change, negative = quenching. TRb/SRC2 Texas Red total fluorescence interference; active means well fitted curve in either direction with a large enough effect; inconclusive means small, poorly fitted or top-dose-only effect; further: potency means the concentration at half of the fitted maximal effect
#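 Human TRb ligand-binding domain at 0.6 uM with 20 nM Texas Red SRC2 peptide in Tris buffer containing 1 uM T3 and 5% DMSO, incubated with compound 5 h at ambient temperature. Total fluorescence (555/632 nm) calculated as parallel + 2 × perpendicular.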
# Tau fluor cs: Counterscreen qHTS for Inhibitors of Tau Fibril Formation, Fluorescence Polarization; actives 0.93% (n = 280,000); tau K18 P301L (four-repeat tau fragment) Alexa594 fluorescence, heparin fibrillization; Potency, µM (top dose mostly 57.7 µM), inactives show top-dose activity change, negative = decrease; AID 1463, 2008; further: potency means the concentration at half of the fitted maximal effect; nearly all actives have a fitted effect of over 55% in size
#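 Human K18 P301L tau (15 uM unlabeled plus 0.24 uM Alexa 594-labeled, final) in 100 mM sodium acetate pH 7 was mixed with compound and 20 uM heparin and incubated 6 hr at 37 C.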
# PNC inhibitor: High Content Assay for Compounds that inhibit the Assembly of the Perinucleolar Compartment. actives 3.1% (n = 140,000). PC3M PTB-GFP, PNC prevalence imaging, 16 h; hits give low values. activity change (PNC), negative = inhibition, % at 10 µM;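 active means readout at or below -70, meaning at least 70% loss of cells showing the perinucleolar compartment, a nuclear body marking cancer cells; inconclusive means readout between -30 and a set limit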;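 further: plate controls were DMSO wells for no effect and camptothecin positive control wells for full effect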
#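 Compounds are pinned in duplicate onto adhered PC3M cells stably expressing GFP-tagged PTB and incubated 16 h at 37 C. Cells are then fixed, nuclei stained with Hoechst, and PNC-positive cells counted.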
# Active calls of the source: *; ? = inconclusive; . = no result given; [ ] = remark or other dose. Unless noted, the call rests on the fitted dose curve; in most records, active means well fitted curve in the direction sought with a large enough effect; inconclusive means small, poorly fitted or top-dose-only effect, or another doubt; inactive means no such curve, though single readings can be large; an effect the other way counts as inactive or inconclusive. Unless noted, on the % scale 0 is the no-effect control and ±100 the full control effect.
SMILES,Tau ThT inhib,TRb-SRC2 inh,Tau FP inhib,TR SRC2 fluor cs,Tau fluor cs,PNC inhibitor
O=C1N=c2ccccc2=C1c1sc(NS(=O)(=O)c2ccccc2)nc1O,7.08µM*,-0.1%,5.0%,-26.5%,?,.
O=C(/C=C/c1ccc(OC(F)F)cc1)OCC(=O)N1CCN(C(=O)c2ccco2)CC1,?,2.9%,-3.9%,-1.1%,-8.7%,13.4
CC(C)CC1=NN2C(=N)/C(=C\c3coc4ccccc4c3=O)C(=O)N=C2S1,31.6µM*,21.9%,?,-21.7%,?,.
COc1ccc(CN2CCNC(=O)C2CC(=O)O)c(OC)c1 (stereo not drawn),-1.0%,-4.4%,-4.7%,-3.1%,7.3%,-10.0
O=C(CSc1nnc(CNC(=O)c2ccco2)o1)Nc1ccccc1,1.2%,-1.6%,-3.1%,0.7%,-0.5%,.
Cc1ccc(C)c2nc3sc(C(=O)N4CCOCC4)c(N)c3cc12,-3.9%,2.0%,-7.5%[2.34 µM],-5.7%,-5.8%[2.34 µM],.
COc1ccc(-c2nsc(SCC(=O)NCc3ccc4c(c3)OCO4)n2)cc1,2.3%,5.5%,-5.6%,-5.6%,-14.7%,49.5
Nc1nc(Nc2cccc(Cl)c2)sc1C(=O)c1ccc(F)cc1,?,4.6%,?,-4.4%,8.91µM*[quencher],.
Nc1scc2c(C(=O)N/N=C/c3ccc(Cl)cc3)nn(-c3ccccc3)c(=O)c12,11.2µM*,-10.3%,?,-4.4%,?,?
Cc1cc(C)c2c(NC(=S)NC(=O)c3ccccc3)nn(C)c2n1,-4.8%,-0.2%,-0.7%,-3.9%,0.4%,.
COc1cc(/C=C(\NC(=O)c2ccccc2)C(=O)NCCO)c([N+](=O)[O-])cc1OC,-7.4%,-2.0%,1.0%,-2.4%,-0.1%,-93.1*
N#Cc1cc(S(=O)(=O)c2ccccc2)c(N)[nH]c1=O,0.1%,-3.0%,-2.4%,-5.0%,-9.5%,-112.9*
CC12CCC(c3n[nH]c(=S)nc31)C2(C)C (stereo not drawn),-11.6%,8.0%,-14.8%,-3.7%,-12.6%,-113.4*
N/C(=N\S(=O)(=O)c1cc(C(F)(F)F)cc(C(F)(F)F)c1)c1ccc(Cl)cc1,10.1%,-0.4%,?,-5.4%,-22.1%,.
CCN(C(=O)/C=C/c1ccc2c(c1)OCO2)c1ccccc1,8.2%,-3.3%[53 µM],4.4%,-0.9%[53 µM],10.5%,-83.6*
CCOC(=O)NC(Nc1sc2c(c1C(=O)OC)CCN(C)C2)(C(F)(F)F)C(F)(F)F,-11.5%,-6.4%,0.2%,-1.5%,-5.4%,31.2
N#Cc1cn(-c2ccccc2)nc1-c1ccc2c(c1)OCCO2,6.5%,-0.1%,?,-4.6%,-4.4%,-100.0*
Cc1nc(N)sc1N=Nc1ccc(Br)cc1,3.98µM*,-2.6%,8.3%,-9.8%,15.8µM*[quencher],35.6
COc1ccc(CCNC2=C(Cl)C(=O)N(CCc3ccccc3)C2=O)cc1OC,?,-2.2%,7.7%,0.5%,-17.0%,-20.0
O=C(CCc1ccccc1)N1CCN(c2ccccn2)CC1,5.6%,1.9%,1.7%,0.7%,10.3%,-22.7
Cc1cc(-c2ccccc2)nc2cc(C(=O)Nc3ccc(Cl)c(Cl)c3)nn12,-3.4%,-2.6%,-11.1%,1.7%,-23.4%,.
CN1CCOc2cc(S(=O)(=O)Nc3ccc(F)cc3)ccc21,-6.2%,-4.2%,1.5%,2.1%,-18.7%,4.7

# Screens from PubChem BioAssay.
